The supplement of paper PMC11732987, “Enantioselective OTUD7B fragment discovery through chemoproteomics screening and high-throughput optimisation” (Communications Chemistry, 2025)

Key:
Assay in all cases: log2 ratio of Biotin-Ahx-Ub-VS probe labelling (fragment/DMSO); higher = less target engagement (more negative = stronger competition), active = hit call of the paper (q ≤ 0.05, log2 ratio ≤ -1)
Conditions in all cases: compound concentration: 200 uM; treatment time: 3 h
[1] = molecular target: T1, USP42 (UniProt Q9H9J4)
T1 sequence (whole entry): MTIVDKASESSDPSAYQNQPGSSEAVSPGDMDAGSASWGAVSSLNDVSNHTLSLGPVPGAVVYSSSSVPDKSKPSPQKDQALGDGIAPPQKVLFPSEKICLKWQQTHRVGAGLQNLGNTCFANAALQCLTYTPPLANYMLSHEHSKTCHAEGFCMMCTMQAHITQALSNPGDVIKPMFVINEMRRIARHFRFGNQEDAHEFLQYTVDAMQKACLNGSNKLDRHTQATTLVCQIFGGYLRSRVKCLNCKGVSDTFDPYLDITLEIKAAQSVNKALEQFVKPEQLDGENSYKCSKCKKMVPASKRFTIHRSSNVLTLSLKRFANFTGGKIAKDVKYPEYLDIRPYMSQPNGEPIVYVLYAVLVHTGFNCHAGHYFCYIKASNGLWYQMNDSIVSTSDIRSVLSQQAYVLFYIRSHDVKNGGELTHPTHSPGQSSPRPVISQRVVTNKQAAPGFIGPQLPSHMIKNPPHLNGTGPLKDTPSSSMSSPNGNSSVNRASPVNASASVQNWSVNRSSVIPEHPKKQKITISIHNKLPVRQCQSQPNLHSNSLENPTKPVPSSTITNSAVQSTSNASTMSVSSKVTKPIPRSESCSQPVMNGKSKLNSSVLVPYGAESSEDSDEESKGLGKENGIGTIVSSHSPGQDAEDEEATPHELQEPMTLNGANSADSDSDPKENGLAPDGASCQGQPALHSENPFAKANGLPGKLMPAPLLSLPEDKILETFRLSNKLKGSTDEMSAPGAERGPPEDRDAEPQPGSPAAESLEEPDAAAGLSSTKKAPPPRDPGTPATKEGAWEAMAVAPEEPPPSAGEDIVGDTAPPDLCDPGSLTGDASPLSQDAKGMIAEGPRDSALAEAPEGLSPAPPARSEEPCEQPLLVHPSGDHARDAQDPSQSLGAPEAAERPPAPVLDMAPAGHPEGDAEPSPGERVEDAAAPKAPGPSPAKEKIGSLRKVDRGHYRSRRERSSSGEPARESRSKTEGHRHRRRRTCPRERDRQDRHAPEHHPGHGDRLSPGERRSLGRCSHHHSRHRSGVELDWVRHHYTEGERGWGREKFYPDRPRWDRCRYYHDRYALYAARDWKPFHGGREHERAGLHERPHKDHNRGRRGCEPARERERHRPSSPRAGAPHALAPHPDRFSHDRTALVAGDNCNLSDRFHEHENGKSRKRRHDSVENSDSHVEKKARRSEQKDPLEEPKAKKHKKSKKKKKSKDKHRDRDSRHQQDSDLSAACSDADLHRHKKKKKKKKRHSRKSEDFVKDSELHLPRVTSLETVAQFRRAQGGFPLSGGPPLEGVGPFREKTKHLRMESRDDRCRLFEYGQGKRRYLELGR
Procedure, shortened: (§1)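 HEK293T lysate (495 µg per sample, in Tris/CHAPS/IGEPAL buffer with protease inhibitors) was exposed in triplicate for 3 h to fragment at 200 µM or to vehicle, then to Biotin-Ahx-Ub-VS at 0.5 µM final for 1 h. Labelled DUBs were enriched on NeutrAvidin, digested with LysC and trypsin, and analysed by diaPASEF LC-MS/MS. Spectronaut label-free quantities were normalised to the global median, and values are average log2 ratios of fragment over vehicle from an unpaired t-test. Only proteins with ≥2 unique peptides were used.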

[2] = molecular target: USP46 (UniProt P62068)
Procedure, shortened: as §1

[3] = molecular target: T2, USP47 (UniProt Q96K76)
T2 sequence (whole entry): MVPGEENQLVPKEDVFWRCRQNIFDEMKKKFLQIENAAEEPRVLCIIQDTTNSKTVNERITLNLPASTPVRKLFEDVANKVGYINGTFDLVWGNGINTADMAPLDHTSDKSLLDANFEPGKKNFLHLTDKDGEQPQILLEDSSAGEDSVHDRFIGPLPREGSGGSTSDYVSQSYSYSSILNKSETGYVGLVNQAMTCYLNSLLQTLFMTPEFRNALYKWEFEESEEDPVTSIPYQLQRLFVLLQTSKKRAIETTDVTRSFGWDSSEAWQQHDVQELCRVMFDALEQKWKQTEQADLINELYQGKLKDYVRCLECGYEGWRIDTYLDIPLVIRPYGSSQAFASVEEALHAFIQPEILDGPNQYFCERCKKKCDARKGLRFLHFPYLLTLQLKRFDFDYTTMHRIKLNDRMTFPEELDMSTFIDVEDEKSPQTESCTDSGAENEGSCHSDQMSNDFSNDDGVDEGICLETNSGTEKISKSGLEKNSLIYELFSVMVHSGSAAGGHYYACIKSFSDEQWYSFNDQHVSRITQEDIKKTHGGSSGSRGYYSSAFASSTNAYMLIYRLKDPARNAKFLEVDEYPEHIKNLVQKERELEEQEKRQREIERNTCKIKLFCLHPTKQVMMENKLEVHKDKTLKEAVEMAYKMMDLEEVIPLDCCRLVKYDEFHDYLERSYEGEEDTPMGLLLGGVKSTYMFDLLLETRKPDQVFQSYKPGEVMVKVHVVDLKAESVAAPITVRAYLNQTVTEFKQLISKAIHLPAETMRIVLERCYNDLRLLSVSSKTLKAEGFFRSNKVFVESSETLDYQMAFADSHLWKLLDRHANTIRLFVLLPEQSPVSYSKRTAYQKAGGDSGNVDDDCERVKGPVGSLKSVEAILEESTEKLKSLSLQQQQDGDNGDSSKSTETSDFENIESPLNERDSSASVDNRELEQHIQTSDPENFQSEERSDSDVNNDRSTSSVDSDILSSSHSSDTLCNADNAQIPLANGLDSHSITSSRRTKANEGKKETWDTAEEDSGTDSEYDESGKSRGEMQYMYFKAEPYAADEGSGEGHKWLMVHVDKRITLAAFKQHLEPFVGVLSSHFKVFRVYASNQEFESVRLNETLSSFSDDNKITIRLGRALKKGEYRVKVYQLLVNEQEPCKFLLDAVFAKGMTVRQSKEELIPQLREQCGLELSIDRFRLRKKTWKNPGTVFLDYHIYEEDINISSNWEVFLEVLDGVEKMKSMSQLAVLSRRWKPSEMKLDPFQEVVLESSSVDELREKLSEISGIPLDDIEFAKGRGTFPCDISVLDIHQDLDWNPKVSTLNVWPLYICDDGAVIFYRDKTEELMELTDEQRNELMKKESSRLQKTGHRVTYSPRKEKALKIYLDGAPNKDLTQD
Procedure, shortened: as §1

[4] = molecular target: T3, USP48 (UniProt Q86UV5)
T3 sequence (whole entry): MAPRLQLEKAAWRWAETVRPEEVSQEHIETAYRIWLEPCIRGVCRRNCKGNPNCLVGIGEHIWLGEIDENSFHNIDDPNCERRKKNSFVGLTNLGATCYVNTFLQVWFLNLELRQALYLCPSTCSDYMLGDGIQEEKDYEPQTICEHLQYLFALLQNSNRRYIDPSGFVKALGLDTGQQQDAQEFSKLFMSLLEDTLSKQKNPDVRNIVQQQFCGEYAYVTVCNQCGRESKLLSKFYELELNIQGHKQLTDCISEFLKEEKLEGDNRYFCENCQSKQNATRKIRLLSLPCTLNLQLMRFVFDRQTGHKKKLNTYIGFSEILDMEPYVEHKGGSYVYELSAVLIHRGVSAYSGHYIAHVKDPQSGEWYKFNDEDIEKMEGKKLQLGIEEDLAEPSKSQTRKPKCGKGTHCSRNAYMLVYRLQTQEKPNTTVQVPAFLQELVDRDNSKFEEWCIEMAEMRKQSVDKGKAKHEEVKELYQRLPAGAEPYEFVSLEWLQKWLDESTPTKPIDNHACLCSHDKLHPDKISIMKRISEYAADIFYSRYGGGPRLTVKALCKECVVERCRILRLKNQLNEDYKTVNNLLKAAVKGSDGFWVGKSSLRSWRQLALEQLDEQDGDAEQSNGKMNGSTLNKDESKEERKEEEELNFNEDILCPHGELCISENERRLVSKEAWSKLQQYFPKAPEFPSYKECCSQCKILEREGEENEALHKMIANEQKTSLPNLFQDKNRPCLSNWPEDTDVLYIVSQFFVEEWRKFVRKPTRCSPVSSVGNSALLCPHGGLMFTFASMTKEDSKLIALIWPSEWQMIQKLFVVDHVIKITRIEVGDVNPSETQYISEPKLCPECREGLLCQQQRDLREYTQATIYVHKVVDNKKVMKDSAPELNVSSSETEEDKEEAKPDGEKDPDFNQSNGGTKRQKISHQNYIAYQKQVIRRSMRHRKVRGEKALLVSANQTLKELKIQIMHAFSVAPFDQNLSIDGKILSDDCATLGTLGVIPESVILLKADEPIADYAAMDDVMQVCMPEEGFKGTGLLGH
Procedure, shortened: as §1

[5] = molecular target: T4, USP5 (UniProt P45974)
T4 sequence (whole entry): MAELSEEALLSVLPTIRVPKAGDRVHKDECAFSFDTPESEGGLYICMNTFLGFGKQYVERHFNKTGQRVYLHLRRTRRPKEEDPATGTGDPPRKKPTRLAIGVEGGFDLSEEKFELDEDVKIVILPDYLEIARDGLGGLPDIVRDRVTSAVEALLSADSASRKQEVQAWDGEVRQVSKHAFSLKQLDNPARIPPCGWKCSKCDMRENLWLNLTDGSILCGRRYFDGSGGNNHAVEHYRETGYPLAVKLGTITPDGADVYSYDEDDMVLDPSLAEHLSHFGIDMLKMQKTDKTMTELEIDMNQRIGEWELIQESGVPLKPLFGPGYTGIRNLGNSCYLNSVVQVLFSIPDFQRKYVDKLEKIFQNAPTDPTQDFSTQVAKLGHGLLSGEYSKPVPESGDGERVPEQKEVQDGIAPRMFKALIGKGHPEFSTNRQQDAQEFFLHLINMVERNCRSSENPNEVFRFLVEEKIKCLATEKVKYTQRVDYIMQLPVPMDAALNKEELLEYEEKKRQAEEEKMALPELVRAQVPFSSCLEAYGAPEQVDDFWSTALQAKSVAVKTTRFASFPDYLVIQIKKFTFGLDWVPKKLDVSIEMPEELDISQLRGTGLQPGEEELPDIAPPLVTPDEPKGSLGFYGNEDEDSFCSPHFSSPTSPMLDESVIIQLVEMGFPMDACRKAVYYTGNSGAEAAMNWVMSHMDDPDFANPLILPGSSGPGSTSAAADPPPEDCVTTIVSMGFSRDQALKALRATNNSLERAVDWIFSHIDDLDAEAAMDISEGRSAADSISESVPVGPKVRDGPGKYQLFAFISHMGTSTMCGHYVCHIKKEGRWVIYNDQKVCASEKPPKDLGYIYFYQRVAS
Procedure, shortened: as §1

[6] = molecular target: USP54 (UniProt Q70EL1)
Procedure, shortened: as §1

[7] = molecular target: USP7 (UniProt Q93009)
Procedure, shortened: as §1

[8] = molecular target: T5, USP8 (UniProt P40818)
T5 sequence (whole entry): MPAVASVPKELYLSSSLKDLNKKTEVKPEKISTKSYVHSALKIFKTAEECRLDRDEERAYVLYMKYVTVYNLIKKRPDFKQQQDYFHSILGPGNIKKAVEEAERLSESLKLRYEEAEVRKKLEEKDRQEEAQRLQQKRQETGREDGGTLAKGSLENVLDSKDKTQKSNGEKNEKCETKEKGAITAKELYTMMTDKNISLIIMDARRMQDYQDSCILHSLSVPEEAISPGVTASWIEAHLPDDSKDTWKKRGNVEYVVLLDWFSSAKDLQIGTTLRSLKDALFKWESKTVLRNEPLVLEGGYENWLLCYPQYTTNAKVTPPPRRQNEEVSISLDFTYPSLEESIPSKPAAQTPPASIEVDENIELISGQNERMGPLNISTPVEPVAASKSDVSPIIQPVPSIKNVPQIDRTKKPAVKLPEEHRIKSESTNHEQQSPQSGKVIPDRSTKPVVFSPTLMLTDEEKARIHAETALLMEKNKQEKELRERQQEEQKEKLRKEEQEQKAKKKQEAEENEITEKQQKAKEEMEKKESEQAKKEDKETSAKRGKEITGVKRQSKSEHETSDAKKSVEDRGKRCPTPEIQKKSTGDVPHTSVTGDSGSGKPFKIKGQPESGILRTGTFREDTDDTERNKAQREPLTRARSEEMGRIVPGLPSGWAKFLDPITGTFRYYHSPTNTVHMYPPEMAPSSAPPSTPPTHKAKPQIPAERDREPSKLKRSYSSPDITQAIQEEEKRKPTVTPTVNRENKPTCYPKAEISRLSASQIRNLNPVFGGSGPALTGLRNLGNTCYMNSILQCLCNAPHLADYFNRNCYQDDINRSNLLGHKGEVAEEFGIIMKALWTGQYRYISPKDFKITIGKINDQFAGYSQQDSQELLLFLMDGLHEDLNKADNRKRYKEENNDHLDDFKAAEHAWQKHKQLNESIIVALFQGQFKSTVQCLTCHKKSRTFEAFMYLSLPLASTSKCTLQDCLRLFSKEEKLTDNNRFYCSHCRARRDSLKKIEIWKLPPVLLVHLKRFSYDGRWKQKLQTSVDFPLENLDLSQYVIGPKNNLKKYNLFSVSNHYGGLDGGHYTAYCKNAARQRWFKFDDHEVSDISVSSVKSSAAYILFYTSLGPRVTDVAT
Procedure, shortened: as §1

Measured: log2 ratio of Biotin-Ahx-Ub-VS probe labelling

Sequence of USP54 (Q70EL1 whole entry): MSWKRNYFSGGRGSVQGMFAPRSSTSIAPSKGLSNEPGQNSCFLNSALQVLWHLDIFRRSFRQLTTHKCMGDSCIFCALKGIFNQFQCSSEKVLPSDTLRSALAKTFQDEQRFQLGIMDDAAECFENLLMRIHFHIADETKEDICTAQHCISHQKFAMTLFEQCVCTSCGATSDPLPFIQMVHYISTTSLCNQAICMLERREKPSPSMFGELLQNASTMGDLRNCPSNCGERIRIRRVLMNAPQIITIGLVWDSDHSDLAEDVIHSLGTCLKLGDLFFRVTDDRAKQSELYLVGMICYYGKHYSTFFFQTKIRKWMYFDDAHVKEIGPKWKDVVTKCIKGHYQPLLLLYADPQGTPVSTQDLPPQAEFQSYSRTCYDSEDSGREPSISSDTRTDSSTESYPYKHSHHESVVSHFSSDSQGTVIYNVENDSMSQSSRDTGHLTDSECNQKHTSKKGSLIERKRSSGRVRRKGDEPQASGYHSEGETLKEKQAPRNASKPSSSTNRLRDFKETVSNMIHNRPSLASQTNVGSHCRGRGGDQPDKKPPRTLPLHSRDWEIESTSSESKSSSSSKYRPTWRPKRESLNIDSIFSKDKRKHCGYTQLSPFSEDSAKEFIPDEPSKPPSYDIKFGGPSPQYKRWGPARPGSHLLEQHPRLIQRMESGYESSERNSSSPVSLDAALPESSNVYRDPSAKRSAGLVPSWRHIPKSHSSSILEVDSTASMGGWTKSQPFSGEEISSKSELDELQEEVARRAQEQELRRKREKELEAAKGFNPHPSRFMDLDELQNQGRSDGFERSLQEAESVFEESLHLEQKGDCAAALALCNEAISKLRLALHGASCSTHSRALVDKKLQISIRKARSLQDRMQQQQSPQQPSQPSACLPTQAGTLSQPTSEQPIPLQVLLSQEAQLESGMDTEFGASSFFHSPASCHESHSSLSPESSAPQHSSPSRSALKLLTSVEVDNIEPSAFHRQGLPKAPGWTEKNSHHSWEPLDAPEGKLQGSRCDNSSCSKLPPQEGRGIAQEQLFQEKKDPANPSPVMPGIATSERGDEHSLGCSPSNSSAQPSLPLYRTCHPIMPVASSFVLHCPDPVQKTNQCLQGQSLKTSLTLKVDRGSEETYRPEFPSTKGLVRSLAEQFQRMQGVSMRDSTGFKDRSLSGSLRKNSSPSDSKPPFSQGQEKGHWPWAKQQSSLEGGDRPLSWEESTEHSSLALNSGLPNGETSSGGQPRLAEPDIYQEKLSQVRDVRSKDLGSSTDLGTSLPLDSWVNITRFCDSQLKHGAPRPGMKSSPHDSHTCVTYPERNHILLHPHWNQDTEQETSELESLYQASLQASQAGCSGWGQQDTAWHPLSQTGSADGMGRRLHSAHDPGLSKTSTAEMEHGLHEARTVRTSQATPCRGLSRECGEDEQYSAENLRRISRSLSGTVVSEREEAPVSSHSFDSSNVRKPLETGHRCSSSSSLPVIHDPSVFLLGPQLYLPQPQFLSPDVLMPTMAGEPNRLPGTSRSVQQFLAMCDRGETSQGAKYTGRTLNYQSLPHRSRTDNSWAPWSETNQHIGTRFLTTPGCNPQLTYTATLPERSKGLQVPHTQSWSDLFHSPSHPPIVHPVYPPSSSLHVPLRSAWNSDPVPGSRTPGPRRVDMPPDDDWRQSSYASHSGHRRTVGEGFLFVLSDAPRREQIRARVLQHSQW
Sequence of USP7 (Q93009 whole entry, looked up): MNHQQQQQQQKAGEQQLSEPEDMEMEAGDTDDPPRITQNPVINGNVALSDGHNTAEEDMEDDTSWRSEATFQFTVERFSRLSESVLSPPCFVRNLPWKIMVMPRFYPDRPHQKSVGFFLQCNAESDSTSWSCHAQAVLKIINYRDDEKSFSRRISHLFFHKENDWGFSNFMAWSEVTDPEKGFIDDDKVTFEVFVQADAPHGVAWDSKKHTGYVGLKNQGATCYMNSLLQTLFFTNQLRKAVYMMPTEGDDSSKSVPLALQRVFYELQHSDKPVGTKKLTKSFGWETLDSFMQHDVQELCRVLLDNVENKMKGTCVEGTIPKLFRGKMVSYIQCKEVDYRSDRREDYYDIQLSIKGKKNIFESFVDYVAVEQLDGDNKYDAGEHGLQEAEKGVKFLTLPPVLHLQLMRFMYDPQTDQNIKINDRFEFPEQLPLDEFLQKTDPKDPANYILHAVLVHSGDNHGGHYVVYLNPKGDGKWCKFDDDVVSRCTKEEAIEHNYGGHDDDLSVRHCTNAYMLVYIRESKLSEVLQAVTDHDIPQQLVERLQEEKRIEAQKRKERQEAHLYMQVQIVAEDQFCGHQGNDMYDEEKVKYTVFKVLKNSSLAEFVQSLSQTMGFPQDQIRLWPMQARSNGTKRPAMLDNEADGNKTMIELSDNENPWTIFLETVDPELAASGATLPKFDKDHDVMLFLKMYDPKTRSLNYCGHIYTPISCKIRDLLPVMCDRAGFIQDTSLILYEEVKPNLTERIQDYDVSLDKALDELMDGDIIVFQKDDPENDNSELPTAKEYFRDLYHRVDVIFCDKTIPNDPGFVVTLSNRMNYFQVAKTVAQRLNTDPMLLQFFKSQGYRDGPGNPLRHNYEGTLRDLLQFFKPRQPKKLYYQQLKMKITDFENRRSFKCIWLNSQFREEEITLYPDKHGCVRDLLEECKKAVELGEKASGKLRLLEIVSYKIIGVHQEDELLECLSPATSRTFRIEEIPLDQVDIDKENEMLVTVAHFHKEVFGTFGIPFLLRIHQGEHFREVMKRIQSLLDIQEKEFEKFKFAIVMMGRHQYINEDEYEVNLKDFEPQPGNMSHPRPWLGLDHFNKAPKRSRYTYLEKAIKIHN
Sequence of USP46 (P62068 whole entry): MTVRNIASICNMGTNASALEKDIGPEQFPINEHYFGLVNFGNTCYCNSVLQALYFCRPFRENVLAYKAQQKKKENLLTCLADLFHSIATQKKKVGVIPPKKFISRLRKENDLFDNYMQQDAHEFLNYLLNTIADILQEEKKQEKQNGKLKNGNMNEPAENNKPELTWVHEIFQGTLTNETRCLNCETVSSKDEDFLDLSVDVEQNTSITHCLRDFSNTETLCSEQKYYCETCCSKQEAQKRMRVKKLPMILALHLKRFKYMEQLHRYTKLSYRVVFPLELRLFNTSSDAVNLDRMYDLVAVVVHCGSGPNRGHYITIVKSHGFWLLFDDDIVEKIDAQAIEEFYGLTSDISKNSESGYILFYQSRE

O=C(CCl)Nc1ccc(Cl)c(F)c1
inactive: [1] -0.0407 | [2] -0.231 | [3] -0.798 | [4] -0.731 | [5] -0.223 | [6] -0.268 | [7] -0.646 | [8] -0.207
